FadD28 binding: inhibitors of FadD28 bisubstrate probe binding, primary screen, biochemical, fluorescence polarization, single point | Mycobacterium tuberculosis FadD28 fatty-acid-AMP ligase | inhibition, % at 12.5 µM | hit rate 0.22% among 360,000 | AID 588549, 2011; in the data active means inhibition above about 8.5%, passing the limit was not always enough
Mtb UGM inh: M. tuberculosis UGM enzyme inhibitors, primary screen, biochemical, fluorescence polarization, single point; inhibition, % at 10 µM; purified UGM, fluorescence polarization probe displacement; hit rate 0.06% among 320,000; AID 504406, 2011; UDP-galactopyranose mutase (Mycobacterium tuberculosis (strain ATCC 25618 / H37Rv)), …; in the data active means inhibition above about 10%, passing the limit was not always enough
Target sequence (P9WIQ1 whole entry, looked up): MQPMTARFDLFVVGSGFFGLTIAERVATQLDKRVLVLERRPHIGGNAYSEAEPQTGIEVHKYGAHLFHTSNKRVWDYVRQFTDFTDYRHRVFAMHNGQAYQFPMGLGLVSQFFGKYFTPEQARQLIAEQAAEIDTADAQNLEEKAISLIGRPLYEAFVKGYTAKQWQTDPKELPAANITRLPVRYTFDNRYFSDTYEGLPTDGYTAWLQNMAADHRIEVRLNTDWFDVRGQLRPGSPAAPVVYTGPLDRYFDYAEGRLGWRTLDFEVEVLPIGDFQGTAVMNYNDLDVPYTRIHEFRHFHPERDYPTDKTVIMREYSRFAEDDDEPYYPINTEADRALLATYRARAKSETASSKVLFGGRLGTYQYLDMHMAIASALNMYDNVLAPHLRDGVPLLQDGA
Mtb FBA inh: Mtb FBA enzyme inhibitors, primary screen, biochemical, fluorescence, strain H37Rv; Fructose-bisphosphate aldolase (Mycobacterium tuberculosis (strain ATCC 25618 / H37Rv)), …; purified M. tuberculosis FBA, fluorescence read-out; inhibition, % at 1 µM; hit rate 2.3% among 360,000; in the data active means inhibition above about 27%;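 further: 0% = vehicle and 100% = reference inhibitor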
GDH-TPI counter-1: GDH-TPI coupling enzyme inhibitors, primary screen, artefact control for M. tuberculosis FBA inhibitor project, biochemical, absorbance, full deck; AID 588335, 2011; hit rate 1.2% among 360,000; inhibition, % at 4.8 µM; GDH-TPI coupled enzyme counterscreen, NADH absorbance; in the data active means inhibition above about 30%;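 further: 0% = DMSO wells and 100% = wells lacking the enzyme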
Mtb bLac sens: beta-lactam sensitization of Mtb H37Rv, H37Rv; inhibition, % at 25 µM; AID 434955, 2010; hit rate 0.27% among 330,000; M. tuberculosis H37Rv growth with meropenem, percent inhibition;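 further: growth measured after seven days incubation then overnight dye step; 0% = bacteria only wells and 100% = bacteria with antibiotic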
Rv3671c inh: Rv3671c serine protease inhibitors, primary screen, biochemical, fluorescence polarization, M. tuberculosis H37Rv; hit rate 0.048% among 320,000; P9WHR9; inhibition, % at 5.96 µM; in the data active means inhibition above about 38%;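 further: extracellular domain of Rv3671c used as enzyme; 0% = enzyme with DMSO and 100% = no enzyme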
Mtb FBA inh conf: M. tuberculosis aldolase blockers, biochemical, fluorescence, strain H37Rv, confirmation; inhibition, % at 1 µM; AID 651616, 2012; purified M. tuberculosis FBA, fluorescence read-out; hit rate 78% among 5,600; shares compounds with Mtb FBA inh; in the data active means inhibition above about 27%;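 further: 0% = vehicle wells and 100% = reference inhibitor wells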
GDH-TPI counter-2: GDH-TPI coupling enzyme inhibitors, artefact control for M. tuberculosis FBA inhibitor project, biochemical, fluorescence, high throughput | shares compounds with Mtb FBA inh | GDH-TPI coupled enzyme counterscreen | inhibition, % at 1 µM | hit rate 81% among 5,600 | AID 652141, 2013; in the data active means inhibition above about 10%
GDH-TPI dose: GDH-TPI coupling enzyme inhibitors, dose response, artefact control for M. tuberculosis FBA inhibitor project, biochemical, fluorescence, IC50 | shares compounds with Mtb FBA inh | GDH-TPI coupled enzyme assay, artifact counterscreen | IC50, µM | hit rate 79% among 170
An asterisk follows results filed as active; x = no result shown; + = active, no number. Hits are enriched below; roughly 3.7% of the tested compounds scored in any of these assays. Unless noted, how the calls were made is not given here.

SMILES	FadD28 binding	Mtb UGM inh	Mtb FBA inh	GDH-TPI counter-1	Mtb bLac sens	Rv3671c inh	Mtb FBA inh conf	GDH-TPI counter-2	others
COC(=O)c1c(S(N)(=O)=O)c2ccccc2n1C	-1	-1	33*	-3	1	-6	+	+
CCOC(=O)C1CCN(C(=O)CCc2c(C)nc3cc(-c4ccc(OC)cc4OC)nn3c2C)CC1	-4	-1	50*	1	43	-3	100*	68*
CC1=CC(=O)C(C(C)C)=C/C1=N\OC(=O)c1cccc2nc(C)oc12	-3	-1	32*	9	5	-6	69*	59*
COc1ccc(C(=O)NCCCNc2nc3cc(C)cc(C)c3cc2C#N)cc1	0	x	37*	0	x	x	3	-6
O=C1OCC2=C1C(c1ccc(F)cc1)c1cc3c(cc1N2)OCCO3 (stereo unspecified)	-2	x	74*	37*	x	x	+	137*
COc1ccccc1-c1c(C)oc2cc(OC(=O)c3ccco3)ccc2c1=O	-3	0	36*	1	1	-1	15	1	GDH-TPI dose=4.5*
CC(=O)Nc1ccc(S(=O)(=O)NC(C)c2ccccc2)cc1 (stereo unspecified)	0	1	31*	2	0	x	123*	95*
CCc1nc2ccc(C(=O)N3CCN(S(=O)(=O)CC)CC3)cn2c1N(CC)Cc1cccc(Br)c1	-1	x	2	0	x	x	x	x
COCC(C)OC(=O)c1c(N)n(-c2ccc(OC)c(OC)c2)c2nc3ccccc3nc12 (stereo unspecified)	x	1	x	x	4	4	x	x
Nc1c(C(=O)NCc2ccco2)c2nc3ccccc3nc2n1Cc1ccc(F)cc1	-6	0	58*	24	-3	-63	38*	37*
C[C@H](CO)N1C[C@H](C)[C@H](CN(C)C(=O)Cc2cccnc2)Oc2ncc(Br)cc2C1=O	-3	x	1	-8	x	x	x	x
CNC(=S)N/N=C/c1cn(Cc2ccc(F)cc2)c2ccccc12	-4	-1	-1	24	8	11	x	x
OCc1ccccc1-c1nc(NCc2ccccc2)nc2ccsc12	-2	x	63*	15	x	x	8	4
O=C(NCc1nc2ccccc2[nH]1)c1ccc(S(=O)(=O)N2CCOCC2)cc1	-2	-3	2	9	-12	10	x	x
O=C(CSc1nc2ccccc2c(=O)[nH]1)Nc1ccccc1N1CCOCC1	-3	3	33*	6	0	1	97*	77*
CCOc1ccccc1NC(=O)NNS(=O)(=O)c1cc(OC)ccc1OC	-4	-3	-1	-6	5	5	x	x
CN1OC[C@@H]2CN(C(=O)C(C)(C)C)[C@H](c3cccc(Oc4ccccc4)c3)C[C@@H]21	-5	x	-1	5	x	x	x	x
O=C(OCCSCCOC(=O)C1CC=CCC1)C1CC=CCC1 (stereo unspecified)	-3	x	-2	4	x	x	x	x
COCCN1CN(S(=O)(=O)c2cccc(Cl)c2)c2nc3ccccc3nc21	-2	2	29*	27	7	8	54*	30*
CCOc1ccc(C=NNc2ccc(S(=O)(=O)Nc3ccccc3C(=O)O)cc2[N+](=O)[O-])cc1	5	0	2	14	4	10	x	x
CNc1ccccc1C(=O)OCC(=O)N1CCN(c2ccc(OC)cc2)CC1	-2	-2	73*	5	2	-2	0	-5
OCC(O)C1OC(c2ccccc2)OC(CO)C1O (stereo unspecified)	-1	x	6	17	x	x	x	x
CN(C)CCNc1oc(-c2cccc(Cl)c2)nc1C#N	-2	-1	57*	1	5	-7	20	11*
O=[N+]([O-])c1ccccc1-c1ccc(/C=N/n2cnnc2)o1	-1	-1	-3	27	-2	4	x	x
C=CCC1(CC=C)CCCN1C(=O)c1cc(COc2ccc(C)nc2)on1	-2	-2	1	3	6	-8	x	x
SMILES	FadD28 binding	Mtb UGM inh	Mtb FBA inh	GDH-TPI counter-1	Mtb bLac sens	Rv3671c inh	Mtb FBA inh conf	GDH-TPI counter-2	others
CC(C)(C)OC(=O)N1CCCC(C(=O)Nc2cccc(C(=O)NC3CC3)c2)C1 (stereo unspecified)	-3	x	1	-2	x	x	x	x
CCOC(=O)COc1nc(-c2ccccc2)cc(-c2ccco2)c1C#N	-3	-3	58*	13	94	-11	138*	127*
N#Cc1cc2c(=O)n3ccccc3nc2n(CCCn2ccnc2)c1=N	-3	0	25	3	5	-2	x	x
CC1OC2(C)OC(=N)C1(C#N)C(C#N)(C#N)C2c1ccccc1 (stereo unspecified)	-2	0	53*	-4	0	12	62*	50*
Cn1c(CCNC(=O)c2ccccc2F)nnc1SCC(=O)Nc1nncs1	0	2	1	5	-4	0	x	x
COc1ccc(CNC(=O)COC(=O)c2c(NC(C)=O)sc(C)c2C)cc1OC	-5	x	-1	4	x	x	x	x
O=C(NCCCN1CCCC1)c1ccc2c(c1)N(Cc1ccccc1)CCS2	-5	1	96*	2	-7	1	153*	147*
Cc1ccc2nc(-c3ccc(NC(=O)COC(=O)c4ccc(=O)[nH]c4)cc3)sc2c1	0	2	39*	9	0	-21	39*	30*
CCCN(CCC)CCNC(=O)c1cc2c(-c3ccccc3F)nn(C)c2s1	-6	-2	87*	7	2	2	100*	81*
Cc1ccc(CN2CCN(C(=O)/C=C/[C@H]3O[C@@H](n4cc(C)c(=O)[nH]c4=O)C[C@@H]3O)CC2)cc1	-1	x	2	x	x	x	x	x
CCOc1ccc(/C=N/n2cc(-c3ccccc3)[nH]c2=S)cc1	2	1	67*	29	58	7	89*	80*
O=C(Nc1ccc2c(c1)OCO2)c1ccc2sc([C@@H]3O[C@H](CO)[C@H](O)[C@H](O)[C@H]3O)nc2c1	-3	x	0	4	x	x	x	x
COc1cccc2c1C1COC3C4CC(C(=O)O)C(C(C2)N13)N4C (stereo unspecified)	0	x	3	8	x	x	x	x
CC(=O)Nc1ccc(NC(=O)C(C)OC(=O)c2ccc(S(=O)(=O)N3CCCCC3)cc2)cc1 (stereo unspecified)	-3	-3	1	8	2	-35	x	x
Cc1nc(C(F)(F)F)ccc1C(=O)N1CCC1(C)C(=O)NS(=O)(=O)c1c(C)noc1C (stereo unspecified)	-3	x	1	6	x	x	x	x

Screening data deposited in PubChem by several laboratories.
